Test results: paper PMC13494018; call rule not given here

B1: design_623_6e2e8b1f-5d9a-4413-9869-27a184816b12_532_dldesign_0_cycle1_af2pred (protein)
chain: AAVAAAIAAGEAAIKTVEALTKQAKTATPEERKAIAEQLRAAAVTLMNAAVASSPAYSPKFGAAAVEALQAAAEAG
B2: design_623_6e2e8b1f-5d9a-4413-9869-27a184816b12_287_dldesign_0_cycle1_af2pred (protein)
chain: AAAAKAALAAAKAKADEVAKYAEEVDPELGKEIKAKQADLTKAAQDGLAISPALAKGAANMLAAYAESAKKKAEKLAKEK
B3: design_623_6e2e8b1f-5d9a-4413-9869-27a184816b12_262_dldesign_0_cycle1_af2pred (protein)
chain: GAAEARAQAEKTFAEAIEVGKEALKEAEKLKEKDKEKAEKYIKKINELLHELFRAMALSMTDPEAGLKAIEEQLKKLKEVLKEIKE
B4: design_623_6e2e8b1f-5d9a-4413-9869-27a184816b12_1170_dldesign_0_cycle1_af2pred (protein)
chain: MSQAVLNTAKIAIETAGRSSPEEAKKLVEQAVDIASSASDENKKELVKYAKELAKKDPSSKEFYEAAAKKIEATL
B5: design_623_6e2e8b1f-5d9a-4413-9869-27a184816b12_873_dldesign_0_cycle1_af2pred (protein)
chain: SENVKKAKALAAKSKELLEKAKKGDAETAQKALKEISKLANELAKLATSSPAADQAATNAALAVAVEAAEEASKIAREKKA
B6: design_623_6e2e8b1f-5d9a-4413-9869-27a184816b12_1233_dldesign_0_cycle1_af2pred (protein)
chain: DAATQAKVKELAEKALNGTPEEAYKATAEAFKISEQAGMEVLAAAAKGKPENAHAALSAYAAGLVAAKKAA
B7: design_623_6e2e8b1f-5d9a-4413-9869-27a184816b12_1249_dldesign_0_cycle1_af2pred (protein)
chain: AEAAKAAALEVLALAQEYYDQAKKNAAKIAPEKLKKADEAYAKALAALAAGDYGLAAHYAMLAYSYSSTGLQEA
B8: design_623_6e2e8b1f-5d9a-4413-9869-27a184816b12_1349_dldesign_0_cycle1_af2pred (protein)
chain: DRLREIAAALAKEVAEATGADPATTEKLAELLAAVLEANQQGPEAFAAAYSKLVDFTVSTGSDALLAKAGAAVSRGLRALG
B9: design_623_6e2e8b1f-5d9a-4413-9869-27a184816b12_569_dldesign_0_cycle1_af2pred (protein)
chain: NAAAQATVAAIVKQLRKRAEEEAGNPEIAKALKDGAEAVKEAGKKGIGAAVETLKETYAKVAELRAAQAAA
B10: design_623_6e2e8b1f-5d9a-4413-9869-27a184816b12_1242_dldesign_0_cycle1_af2pred (protein)
chain: AAARRTALGLQRGASVIAYAKEVGVPEAGRRAGLLVVLALAGGAALGAAAAAAAEALAEELAAAGYPGFGTFVRGILRAARAEAA
B11: design_623_6e2e8b1f-5d9a-4413-9869-27a184816b12_1355_dldesign_0_cycle1_af2pred (protein)
chain: AVAQQALATAQRNLERAKEYAKAGDVKAATAFATTAITLAQAVAATDPALAPQAQAIIDQAQAVIEEAKA
B12: design_623_6e2e8b1f-5d9a-4413-9869-27a184816b12_1293_dldesign_0_cycle1_af2pred (protein)
chain: DAIRARAAEVKERAERLLEEGKRLPEIEEQVREMAESAKALADDALAAAATDPAQARLALAAAEALVRSLELLVERAKEEA
B13: design_623_6e2e8b1f-5d9a-4413-9869-27a184816b12_824_dldesign_0_cycle1_af2pred (protein)
chain: MEEKIKEAEKLYLEGLKAAGAAHAAIVKGDVAAAKKALEKLKEIAEKLKELGKESEEAKKIAENAEKLYEVTKAAVDAAAAA
B14: design_623_6e2e8b1f-5d9a-4413-9869-27a184816b12_1352_dldesign_0_cycle1_af2pred (protein)
chain: AAEARKAEAVARAKAAAQNAKLVAEGAGEAFAAEAAEVAALAKQAATSTAEEAEKLAEQAAAKTVAMTRAAIALHAAA
B15: design_623_6e2e8b1f-5d9a-4413-9869-27a184816b12_681_dldesign_0_cycle1_af2pred (protein)
chain: MEEIKEKAKELAETVEAIGEELAKFGLETGNENAITAGVNTAKHVAKYAERLSPEAGKIAEKTKEKVEKLGKKAKAEIAA
B16: design_623_6e2e8b1f-5d9a-4413-9869-27a184816b12_258_dldesign_0_cycle1_af2pred (protein)
chain: ASEAAAQTITRGVAELRERFADLSPEALAALAAAQQAALLAAIQGDFEAAAAEVVRGAEAVGAISPHTEEIRALGRATAERILALA
B17: design_623_6e2e8b1f-5d9a-4413-9869-27a184816b12_1303_dldesign_0_cycle1_af2pred (protein)
chain: AAAQADALTARGKELYAEGKKKYKEGKKEEAAKLFFEAANDYMRAASLYSKVDPAQAVAALEQMEKAIEEYKKAKE
B18: design_623_6e2e8b1f-5d9a-4413-9869-27a184816b12_997_dldesign_0_cycle1_af2pred (protein)
chain: EGEKLWKEAKALTDQAKALAAQAQATTDAAQAKQYAIEAAAATTEAMRLASEAARLLGPEKQEEANRLVQEATQALVAATQAAQALA
B19: design_623_6e2e8b1f-5d9a-4413-9869-27a184816b12_890_dldesign_0_cycle1_af2pred (protein)
chain: SPAARLMEATYRRLEEALEKLERAEELSPEEVLEAARLAEANARFARLAGRQAAAEEGTAEAAEAAAKAEALAEEAEEKAREARERLE

Target: CD276, Q5ZPR3
Sequence (Q5ZPR3 whole entry): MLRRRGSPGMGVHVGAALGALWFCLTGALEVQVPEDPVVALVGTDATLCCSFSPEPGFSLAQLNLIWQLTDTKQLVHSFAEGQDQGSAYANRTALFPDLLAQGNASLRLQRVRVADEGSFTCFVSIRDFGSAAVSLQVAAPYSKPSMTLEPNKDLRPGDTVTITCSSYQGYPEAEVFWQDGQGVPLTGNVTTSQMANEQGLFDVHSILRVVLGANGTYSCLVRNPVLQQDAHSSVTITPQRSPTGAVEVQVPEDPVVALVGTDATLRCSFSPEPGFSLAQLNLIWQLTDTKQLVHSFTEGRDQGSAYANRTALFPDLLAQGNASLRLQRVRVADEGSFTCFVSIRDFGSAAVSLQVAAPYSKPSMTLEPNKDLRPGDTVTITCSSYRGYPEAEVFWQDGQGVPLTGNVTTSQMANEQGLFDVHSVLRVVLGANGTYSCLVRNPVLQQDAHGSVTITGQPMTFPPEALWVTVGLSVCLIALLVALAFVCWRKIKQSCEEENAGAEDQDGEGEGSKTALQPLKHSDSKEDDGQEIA

Binding in a display sort, inactive:
B1 not found
B2 not found
B3 not found
B4 not found
B5 not found
B6 not found
B7 not found
B8 not found
B9 not found
B10 not found
B11 not found
B12 not found
B13 not found
B14 not found
B15 not found
B16 not found
B17 not found
B18 not found
B19 not found
